Most compounds without a hit are left out; they make up all but 6% or so of the library.
D1 agonist: agonists of human D1 dopamine receptor; P21728; HEK293 T-REx D1 cells, calcium flux, agonist mode; activation, % at 2 µM; hit rate 1% among 360,000; in the data active = activation above about 30%; also: 0% is about no effect
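Inducible HEK293 T-REx D1 cells, force-coupled to calcium signalling, were plated at 4000 cells/well with tetracycline and held overnight at 30 C. After no-wash calcium dye loading, compound-evoked calcium rise over 180 s flagged agonists.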
D3 antag: D3 dopamine receptor (human) antagonism. P35462. D3R cells, DiscoveRx beta-arrestin luminescence, antagonist mode; stronger effect = lower value. max response, negative = inhibition, %. hit rate 2.5% among 360,000. AID 652054; in the data active = max response below about -50%; inconclusive = no clear call, values can overlap the other calls; also: % is scaled to controls: 0 for no effect and ±100 for the full control effect
Target sequence (P35462 whole entry, looked up): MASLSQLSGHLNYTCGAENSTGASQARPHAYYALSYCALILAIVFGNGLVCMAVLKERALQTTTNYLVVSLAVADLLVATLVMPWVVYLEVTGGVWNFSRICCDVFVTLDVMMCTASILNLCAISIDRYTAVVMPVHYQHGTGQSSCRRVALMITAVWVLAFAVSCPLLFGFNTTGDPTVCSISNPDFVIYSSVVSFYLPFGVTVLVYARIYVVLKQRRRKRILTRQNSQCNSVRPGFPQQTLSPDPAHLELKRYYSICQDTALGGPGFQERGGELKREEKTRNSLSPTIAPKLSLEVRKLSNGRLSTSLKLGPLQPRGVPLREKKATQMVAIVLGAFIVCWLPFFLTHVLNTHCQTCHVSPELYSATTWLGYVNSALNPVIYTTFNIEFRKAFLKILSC
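Cells expressing the human receptor were seeded at 1500 cells/well, incubated overnight at 37 degrees C in 5% CO2, then exposed to library compounds with dopamine controls for 90 minutes at 37 degrees C before luminescent detection.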
D3 ag: D3 dopamine receptor (human) agonism; D3R DiscoveRx beta-arrestin cells, luminescence, 90 min; P35462; hit rate 0.58% among 410,000; max activation, %; in the data active = max activation above about 30%; also: 0% is about no effect
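Agonist mode: compounds and dopamine controls were applied to plated cells for 90 min at 37 degrees C after an overnight attachment at 1500 cells/well. Luminescent read-out followed 30 - 60 minutes at room temperature with DiscoveRx detection reagent.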
D1 PAM: potentiators of human D1 dopamine receptor; AID 504651; HEK293 TREx D1 cells, calcium flux, dopamine EC20 potentiation; hit rate 0.036% among 360,000; potentiation, % at 10 µM; in the data active = potentiation above about 30%; also: 0% is about no effect
D1 antag: blocks dopamine activation of the human D1 receptor. hit rate 3.2% among 360,000. P21728. HEK293 TREx D1 cells, calcium flux, dopamine EC80; stronger effect = lower value. activity change, negative = inhibition, % at 10 µM; in the data active = activity change below about -30%; also: % is scaled to controls: 0 for no effect and ±100 for the full control effect
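Antagonism measured as reduced calcium response to an EC80 dopamine addition following 180 s compound pre-read; cells were inducible HEK293 Trex D1 plated overnight at 30 C, read kinetically at 1 cycle/sec.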
Active calls of the source: *; ? = inconclusive; · = not tested or not shown.

SMILES	D1 agonist	D3 antag	D3 ag	D1 PAM	D1 antag
CC(=O)c1c(C)[nH]c(C(=O)OCC(=O)NCc2ccccc2)c1C	·	-19	-8	·	·
CN(C)/C=C/C(=O)c1cccc(Cl)c1	6	-15	1	1	12
COc1ccc(Cl)cc1NC(=O)C1CCCN(c2ncnc3onc(C)c23)C1 (stereo unspecified)	8	·	8	-4	0
COc1cccc(C(=O)NCCSc2c(C)[nH]c3ccccc23)c1OC	16	22	8	-13	-38*
Cc1cn([C@H]2C[C@H](O)[C@@H](/C=C/C(=O)NCCC(c3ccccc3)c3ccccc3)O2)c(=O)[nH]c1=O	·	?	-19	·	·
Cc1ccc(C)c(NC(=O)CSc2nc3c([nH]c4ccccc43)c(=O)n2-c2ccc(F)cc2)c1	1	·	-6	-6	-15
CCOCc1c(C(=O)Nc2cc(OCC)c(N3CCOCC3)cc2OCC)oc2ccccc12	2	63	12	-4	1
COc1cccc(=O)c2c(C)n(CC(=O)c3ccccc3)c(C)c12	6	-16	-6	-4	-33*
Cc1noc(C)c1NC(=O)N(C)C[C@@H]1OCc2cnnn2CCCC(=O)N([C@@H](C)CO)C[C@@H]1C	·	-22	5	·	·
C=C(C)COc1cc2oc(=O)c(CC(=O)N3C[C@H]4C[C@@H](C3)c3cccc(=O)n3C4)c(C)c2cc1Cl	0	-21	33*	0	-7
CCCCCC(NC(=O)C1CCN(C(=O)[C@@H](NS(=O)(=O)c2ccc(C)cc2)C(C)C)CC1)C(=O)O (stereo partly specified)	1	-19	1	-3	-2
CC(C)CC(=O)Nc1cc(-c2ccccc2F)nn1-c1ccccc1	0	·	-9	0	-17
O=Cc1c(NCc2ccccc2Cl)c2ccccc2[nH]c1=O	3	6	-8	-1	-33*
CC1CCCC(NC(=O)CCN2C(=O)COc3ccccc32)C1C (stereo unspecified)	·	2	-2	·	·
CCOC(=O)c1cc2c(=O)n3ccccc3nc2n(CC2CCCO2)c1=NC(=O)c1cc(C)cc(C)c1 (stereo unspecified)	-1	·	10	0	-13
CCOC(=O)Cn1c(=O)oc2cc(S(=O)(=O)Nc3cccc(C)c3)ccc21	20	-59*	-4	-7	-22
O=S1(=O)CC/C(=N/Nc2ccccn2)c2cc(F)ccc21	0	-9	-10	-1	0
CN(C)CCCOC(=O)N1c2ccccc2C=Cc2ccccc21	6	-61*	-2	-5	-3
Oc1sc(C=Nc2ccccc2)c2ccccc12	172*	22	1	-2	-16
COc1ccc(SCC(=O)c2cc(C)c(OC(=S)N(C)C)c(C)c2)cc1	4	-51*	0	-3	-35*
CC(C)(C)c1ccc(C(=O)NCC(=O)OCc2ccc([N+](=O)[O-])cc2)cc1	10	-26	-6	-8	-35*
Nc1nnc(SCC(=O)OCC(=O)c2ccccc2)s1	3	-20	7	-7	3
CCOC(=O)c1sc2nc(NC(=O)C(C)(C)C)sc2c1C	10	33	34*	-6	-21
N=c1c[n+](N2CCOCC2)[n-]o1	3	-107*	-11	-2	-7
CCCC(C(=O)Nc1ccc(S(=O)(=O)Nc2ncccn2)cc1)c1ccccc1 (stereo unspecified)	-1	22	5	-10	-2
SMILES	D1 agonist	D3 antag	D3 ag	D1 PAM	D1 antag
CCOC(=O)C(=CNc1ccc(-c2ccco2)c(Cl)c1)C(=O)OCC	4	110	38*	5	4
CCCc1cc(C(=O)Nc2ccc(OC)cc2[N+](=O)[O-])cs1	2	4	6	-3	-4
Cc1ccccc1OCC(O)CN1CCCCC1 (stereo unspecified)	6	4	-8	0	-9
COc1cc2nc(CN(C)Cc3ccc(Cl)cc3)[nH]c(=O)c2cc1OC	4	15	2	3	19
Cc1cccc(NC(=O)c2cc(S(=O)(=O)N3CCc4ccccc43)cn2C)c1	8	33	1	-2	5
COc1ccc(CCC(=O)NC(C)C2CCCO2)cc1 (stereo unspecified)	2	7	3	0	-25
CC[C@@H](CO)NCCN[C@@H](CC)CO	·	·	2	·	·
Cc1cccnc1C(NC(=O)C1CCN(Cc2ccc(Oc3ccccc3)cc2)CC1)c1ccc(F)cc1 (stereo unspecified)	·	-67*	-14	·	·
CC(=O)N1c2c(cc(Br)cc2S(=O)(=O)NCc2ccc(C)cc2)CC1C (stereo unspecified)	4	?	-17	2	-2
COC(=O)c1ccccc1S(=O)(=O)N(CCCN1CCOCC1)Cc1cccs1	-3	?	4	-4	15
Cc1ccc(S(=O)(=O)N/N=C/c2cc([N+](=O)[O-])ccc2O)cc1[N+](=O)[O-]	4	-17	-1	-2	-4
COc1ccc(Cl)cc1-c1cc(C(=O)Nc2ccc(Br)cc2)[nH]n1	·	-76*	-22	·	·
COC(=O)c1[nH]c2ccc(C)cc2c1NC(=O)CN1CCN(c2ccccc2)CC1	1	67	36*	-7	15
COc1ccc(CCN(C)CCCC(C#N)(c2cc(OC)c(OC)c(OC)c2)C(C)C)cc1OC (stereo unspecified)	6	-57*	-84	-5	9
Cc1ccccc1NC(=O)C1CCN(S(=O)(=O)c2ccccc2)CC1	3	·	8	2	-13
NC1=NC(=O)/C(=C/c2ccsc2)S1	1	13	-2	-1	-33*
O=C(c1ccccc1)c1ccccc1C(=O)N1CCCC1	0	-50*	-3	-1	-8
Cc1ccccc1OCCCCn1c(CO)nc2ccccc21	15	43	3	-9	-21
Cn1c(C(=O)N2CCN(Cc3ccc4c(c3)OCO4)CC2)cc2sccc21	0	-96*	-32	-3	-20
Cc1ccc(/C=N/n2c(-c3ccccc3)csc2=S)cc1	·	·	-15	·	·
Cc1cc(C)n(CCN(C)C(=O)c2cc(COc3c(F)cccc3F)on2)n1	-1	-3	3	-1	-50*
CCOc1cc(C(=O)Nc2ccc(-c3nc4ncccc4o3)cc2C)cc(OCC)c1OCC	1	·	-7	4	-6
N=C(N)SCc1ccc(Cl)cc1Cl	34*	-18	1	2	6
COc1ccc(CN2CCC(C(=O)c3ccc(Cl)cc3)CC2)cc1	10	-88*	-20	-11	-23

Compound activity as filed in PubChem BioAssay.
